The nature of test [1]: antimalarial activity against Dd2 strain (AID 2302;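 active = growth inhibition above 50% at the single 2 µM test dose, taken to imply half-maximal potency below 2 µM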;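 also: 0% = DMSO untreated growth and 100% = chloroquine plus artemisinin killed control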). The conditions noted are these: P. falciparum Dd2 in RBCs, LDH growth readout, 72 h; at 2 µM; stronger effect = higher value.
Test [2] can be described thus: human hepatoma cell viability loss – ATP luminescence, cytotoxicity control for P. falciparum antimalarial project, primary screen (AID 2303;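 active = inhibition above 50%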;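 also: 0% = DMSO wells and 100% = digitonin-killed cells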). Conditions: HepG2 viability, 24-48 h, at 10 µM, stronger effect = higher value.
Test [3] deals with L-lactate dehydrogenase (Plasmodium falciparum (isolate CDC / Honduras)) (UniProt Q27743). As to the kind of experiment: PfLDH activity inhibition – cell lysate, 3D7 strain, counter-screen for P. falciparum growth inhibition project (AID 2304).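 Also: 0% = vehicle and 100% = reference inhibitor.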 Conditions: P. falciparum 3D7 crude extract, LDH APAD/NBT absorbance; at 2 µM; stronger effect = higher value.
Test [4] in a line: inhibition of 3D7 malaria parasite growth – strain 3D7 (AID 2306).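 Also: 0% = DMSO wells and 100% = chloroquine plus artemisinin control wells.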 The conditions noted are these: P. falciparum 3D7 erythrocytic growth, LDH absorbance, 72 h; at 2 µM; stronger effect = higher value.
Test [5] concerns the target Calcium-dependent protein kinase 1 (Plasmodium falciparum (isolate 3D7)) (UniProt P62344). As to the kind of experiment: PfCDPK1 kinase inhibitors, biochemical, TCAMS library (AID 1159585; cut-off not given, nearly all actives have IC50 up to about 0.98 µM;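 also: inhibitors leave more ATP so luminescence rises with inhibition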). The conditions noted are these: recombinant PfCDPK1, Kinase-Glo ATP depletion luminescence. On the technique in general: In Kinase-Glo more light means more ATP remaining.
Test [6] deals with Plasmodium falciparum protein kinase 6 (PK6, PF3D7_1337100) (UniProt Q8IDW1). As to the kind of experiment: PfPK6 kinase inhibitors, biochemical, TCAMS library (AID 1159586). Conditions: recombinant PfPK6, Kinase-Glo ATP depletion luminescence.
The target of test [7] is Protein kinase 7 (PK7), Plasmodium falciparum 3D7 (PF3D7_0213400) (UniProt Q7YTF7). The experiment in a line: inhibition of Plasmodium PK7 catalytic activity – biochemical, TCAMS antimalarial set, Kinase-Glo luminescence (AID 1159587). Conditions: recombinant PfPK7, Kinase-Glo ATP depletion luminescence.
For test [8], the target named is Calcium-dependent protein kinase 4 (Plasmodium falciparum (isolate 3D7)) (UniProt Q8IBS5). As to the kind of experiment: PfCDPK4 kinase inhibitors, biochemical, TCAMS library (AID 1159588; cut-off not given, nearly all actives have IC50 up to about 0.91 µM). Conditions: recombinant PfCDPK4, Kinase-Glo ATP depletion luminescence.

Molecules are shown by their SMILES. Unmarked numbers belong to inactive results. For some of these results: Entries with a potency or affinity are not part of this list. Activity calls are given as the source filed them. Unless noted, no rule for the calls is given here.

L-lactate dehydrogenase (Plasmodium falciparum (isolate CDC / Honduras)), sequence (Q27743 whole entry, looked up): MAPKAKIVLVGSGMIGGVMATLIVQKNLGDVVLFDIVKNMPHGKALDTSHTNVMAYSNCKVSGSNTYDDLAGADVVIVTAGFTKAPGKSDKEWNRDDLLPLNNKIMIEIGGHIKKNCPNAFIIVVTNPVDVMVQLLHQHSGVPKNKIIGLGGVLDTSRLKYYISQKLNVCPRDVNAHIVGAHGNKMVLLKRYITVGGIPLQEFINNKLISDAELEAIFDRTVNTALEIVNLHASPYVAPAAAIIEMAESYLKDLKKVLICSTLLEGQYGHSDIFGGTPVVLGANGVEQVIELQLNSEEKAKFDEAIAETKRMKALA
Calcium-dependent protein kinase 4 (Plasmodium falciparum (isolate 3D7)), sequence (Q8IBS5 whole entry, looked up): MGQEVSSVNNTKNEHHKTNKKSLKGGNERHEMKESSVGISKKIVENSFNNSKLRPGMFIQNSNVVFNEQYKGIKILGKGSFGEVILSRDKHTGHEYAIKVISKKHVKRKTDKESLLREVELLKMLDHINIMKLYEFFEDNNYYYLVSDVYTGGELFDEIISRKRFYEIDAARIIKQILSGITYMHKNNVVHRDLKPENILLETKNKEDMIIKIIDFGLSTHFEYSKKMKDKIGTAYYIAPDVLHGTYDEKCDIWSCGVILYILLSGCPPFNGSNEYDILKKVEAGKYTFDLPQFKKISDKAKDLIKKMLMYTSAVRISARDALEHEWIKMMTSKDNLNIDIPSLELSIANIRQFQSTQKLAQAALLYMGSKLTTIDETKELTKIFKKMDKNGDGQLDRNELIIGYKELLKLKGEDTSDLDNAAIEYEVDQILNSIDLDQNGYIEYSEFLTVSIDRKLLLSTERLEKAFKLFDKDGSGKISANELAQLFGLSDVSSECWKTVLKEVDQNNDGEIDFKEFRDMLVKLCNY
Plasmodium falciparum protein kinase 6 (PK6, PF3D7_1337100), sequence (Q8IDW1 1-305): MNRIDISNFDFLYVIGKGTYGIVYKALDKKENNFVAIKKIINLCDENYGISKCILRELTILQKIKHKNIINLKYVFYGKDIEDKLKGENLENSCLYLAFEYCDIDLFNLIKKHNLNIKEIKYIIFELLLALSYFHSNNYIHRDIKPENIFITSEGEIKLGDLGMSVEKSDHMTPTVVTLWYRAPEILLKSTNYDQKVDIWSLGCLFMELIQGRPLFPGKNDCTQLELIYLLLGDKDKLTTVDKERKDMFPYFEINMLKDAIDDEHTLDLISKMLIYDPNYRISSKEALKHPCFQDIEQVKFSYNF
Protein kinase 7 (PK7), Plasmodium falciparum 3D7 (PF3D7_0213400), sequence (Q7YTF7 1-343): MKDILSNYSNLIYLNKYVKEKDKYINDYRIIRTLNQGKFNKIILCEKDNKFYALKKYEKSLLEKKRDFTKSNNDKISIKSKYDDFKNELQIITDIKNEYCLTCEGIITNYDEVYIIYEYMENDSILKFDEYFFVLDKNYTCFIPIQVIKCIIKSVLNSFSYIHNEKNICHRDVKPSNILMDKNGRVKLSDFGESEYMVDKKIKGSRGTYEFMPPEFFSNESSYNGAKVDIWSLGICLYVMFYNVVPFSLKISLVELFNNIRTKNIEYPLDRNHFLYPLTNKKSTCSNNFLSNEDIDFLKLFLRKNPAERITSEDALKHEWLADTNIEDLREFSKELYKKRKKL
Calcium-dependent protein kinase 1 (Plasmodium falciparum (isolate 3D7)), sequence (P62344 whole entry, looked up): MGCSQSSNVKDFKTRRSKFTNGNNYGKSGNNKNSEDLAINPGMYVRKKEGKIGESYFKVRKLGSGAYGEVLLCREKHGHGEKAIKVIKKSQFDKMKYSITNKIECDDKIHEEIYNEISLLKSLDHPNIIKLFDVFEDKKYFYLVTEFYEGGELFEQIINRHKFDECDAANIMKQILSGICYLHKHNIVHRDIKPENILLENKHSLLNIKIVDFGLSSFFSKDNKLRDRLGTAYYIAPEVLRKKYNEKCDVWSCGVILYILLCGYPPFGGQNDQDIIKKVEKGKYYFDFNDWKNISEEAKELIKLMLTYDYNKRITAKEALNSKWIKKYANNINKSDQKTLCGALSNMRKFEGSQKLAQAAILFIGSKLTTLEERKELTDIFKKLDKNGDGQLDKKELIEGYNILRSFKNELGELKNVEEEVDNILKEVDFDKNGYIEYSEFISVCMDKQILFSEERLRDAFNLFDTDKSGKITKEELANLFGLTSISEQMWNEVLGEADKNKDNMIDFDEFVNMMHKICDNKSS

Broadly, the inhibition is the relative decrease from the control value, in per cent. For `CN(Cc1cccc(F)c1)C1CCN(c2cc(NC(=O)c3ccc(F)cc3)ccn2)CC1`, the growth inhibition in test [1] was 36%; in test [4], 95% (active). Moreover, the inhibition in test [2] was -3%; in test [3] it was 3%. The outcome in test [5], in test [6], in test [7] and in test [8] was inactive.
Consider `N#CCCn1nc(-c2ccc(Cl)cc2)c2c(c1=O)CCCC2`, for which the values for the growth inhibition in test [1] and in test [4] were 32% and 94% (active), respectively. Also, the inhibition is 0% in test [2] and -1% in test [3]. Further, the result in test [5], in test [6], in test [7] and in test [8] was inactive.
In the case of `Nc1c2ccccc2nc2cc(C(F)(F)F)ccc12`, the growth inhibition in test [1] was 49%; in test [4], 101% (active). Further, the inhibition in test [2] is 8%; in test [3] it was 1%. The outcome in test [5], in test [6], in test [7] and in test [8] was inactive.
Consider `CC(C)C[C@H]1c2[nH]c3ccc(Cl)cc3c2CCN1C(=O)CCc1ccccc1`, for which the growth inhibition in test [1] is 81% (active); in test [4], 95% (active). Further, the inhibition in test [2] is -2%; in test [3] it was 6%. Moreover, the outcome in test [5], in test [6], in test [7] and in test [8] was inactive.
Take `CNC(=O)c1[nH]c(-c2ccccc2)nc1NC(C)=O`: the growth inhibition was -2% in test [1] and 100% (active) in test [4]. Besides, the results for the inhibition in test [2] and in test [3] were -3% and -2%, respectively. Also, the outcome in test [5], in test [6], in test [7] and in test [8] was inactive.
Regarding `CS(=O)(=O)CCNCc1nc(-c2ccc3c(Nc4ccc(Cl)cc4F)ccnc3c2)cs1`, the growth inhibition in test [1] is 28%; in test [4] it was 88% (active). For the same compound, the results for the inhibition in test [2] and in test [3] were 19% and 1%, respectively. In addition, the outcome in test [5], in test [6], in test [7] and in test [8] was inactive.
As to `COc1ccc(-c2cc(-c3ccc(S(C)(=O)=O)cc3)cnc2N)cn1`, the growth inhibition in test [1] is 99% (active); in test [4], 94% (active). The inhibition in test [2] is 5%; in test [3], 0%. Besides, the result in test [5], in test [6], in test [7] and in test [8] was inactive.
`O=S(=O)(Nc1ccc(CCN2CCC(N3CCCCC3)CC2)cc1)c1ccccc1C(F)(F)F`: the growth inhibition in test [1] was 8%; in test [4], 95% (active). The inhibition is 9% in test [2] and -3% in test [3]. Besides, the outcome in test [5], in test [6], in test [7] and in test [8] was inactive.
For the compound `COc1ccc(-c2cccc(NC(=O)c3ccc(Cl)cc3)c2)cc1CN(C)CCN(C)C`, the growth inhibition is 61% (active) in test [1] and 99% (active) in test [4]. For the same compound, the inhibition in test [2] is 37%; in test [3] it was 4%. For the same compound, the result in test [5], in test [6], in test [7] and in test [8] was inactive.
Take `COc1ccc(CN(C)CCCOc2ccc(NC(=O)c3cccc4c(=O)c5cccc(F)c5[nH]c34)cc2)cc1OC`: the growth inhibition was 96% (active) in test [1] and 100% (active) in test [4]. The values for the inhibition in test [2] and in test [3] were 6% and -3%, respectively. The outcome in test [5], in test [6], in test [7] and in test [8] was inactive.
On to `CCOC(=O)c1ccc(OCCCCCCOc2ccc(Br)cc2)cc1`, for which the growth inhibition in test [1] is -2%; in test [4] it was 98% (active). Besides, the results for the inhibition in test [2] and in test [3] were 12% and -4%, respectively. In addition, the result in test [5], in test [6], in test [7] and in test [8] was inactive.
Take `Cc1ccc(CNC(=O)[C@H](Cc2ccccc2)Nc2cc(C)nc(NCCc3ccc(F)cc3)n2)cc1`: the growth inhibition in test [1] was 22%; in test [4], 98% (active). Besides, the figures for the inhibition in test [2] and in test [3] were 10% and -3%, respectively. The result in test [5], in test [6], in test [7] and in test [8] was inactive.
`CCOc1cc(C(=O)NCc2cc(Cl)cc(Cl)c2)ccc1-c1nc2ccc(Cl)cc2[nH]1`: the growth inhibition in test [1] was 5%; in test [4], 101% (active). In addition, the inhibition in test [2] is 1%; in test [3], -3%. Besides, the result in test [5], in test [6], in test [7] and in test [8] was inactive.
Consider `CN(C)c1ccc(-c2nnc(Sc3ccc(C#N)c([N+](=O)[O-])c3)n2Cc2ccco2)cc1`, for which the growth inhibition in test [1] is 79% (active); in test [4], 95% (active). Besides, the inhibition in test [2] and in test [3] was 3% each time. For the same compound, the result in test [5], in test [6], in test [7] and in test [8] was inactive.
Regarding `COc1cccc(NC(=O)COc2ccc(C(=O)Nc3nc4ccccc4[nH]3)cc2)c1`, the growth inhibition in test [1] is 29%; in test [4], 99% (active). Moreover, the inhibition in test [2] was 19%; in test [3], 0%. In addition, the result in test [5], in test [6], in test [7] and in test [8] was inactive.
Consider `CC(C)c1ccc(NC(=O)N2CCc3ccc(OCCN(C(C)C)C(C)C)cc32)c(Br)c1`, for which the growth inhibition is 5% in test [1] and 86% (active) in test [4]. Besides, the inhibition in test [2] is 6%; in test [3], 2%. Besides, the result in test [5], in test [6], in test [7] and in test [8] was inactive.
As for `Cc1ccn2c(C(=O)N3CCN(c4cccc5c4nc(-c4ccoc4)n5Cc4ccccn4)CC3)c(C)nc2c1`, the growth inhibition in test [1] is 99% (active); in test [4], 98% (active). Moreover, the results for the inhibition in test [2] and in test [3] were 2% and -1%, respectively. Besides, the outcome in test [5], in test [6], in test [7] and in test [8] was inactive.
As for `COc1cc(NC(=O)c2cccc([N+](=O)[O-])c2)cc(S(=O)(=O)c2ccc(Cl)cc2)c1`, the values for the growth inhibition in test [1] and in test [4] were 23% and 88% (active), respectively. For the same compound, the inhibition in test [2] was -12%; in test [3], -3%. Also, the result in test [5], in test [6], in test [7] and in test [8] was inactive.
Take `O=C(/C=C/c1ccc(F)c(Br)c1)NCCCCCN1CCC(c2c[nH]c3ccccc23)CC1`: the growth inhibition was 10% in test [1] and 92% (active) in test [4]. Further, the inhibition is 39% in test [2] and -7% in test [3]. Besides, the outcome in test [5], in test [6], in test [7] and in test [8] was inactive.
As for `O=C(Nc1ccc(-c2cccc(-c3nc4ccccc4[nH]3)c2)cc1)Nc1ccc(F)c(F)c1F`, the figures for the growth inhibition in test [1] and in test [4] were 96% (active) and 100% (active), respectively. Besides, the inhibition was 74% (active) in test [2] and 5% in test [3]. Moreover, the result in test [5], in test [6], in test [7] and in test [8] was inactive.

The values are drawn from PubChem BioAssay.
